Shown are actives, neighbours in structure and some others; about 1.3% of the full set was active somewhere.
GALR2 agonist = agonists of human galanin receptor 2 (GALR2); 140,000 tested, 0.48% active; activation, % (concentration not given with the values); GALR2-expressing cells, agonist activation read-out; in the data active = activation above about 5%, passing the limit was not always enough;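 also: 0% = vehicle buffer wells and 100% = reference agonist at full effect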
Target sequence (O43603 whole entry, looked up): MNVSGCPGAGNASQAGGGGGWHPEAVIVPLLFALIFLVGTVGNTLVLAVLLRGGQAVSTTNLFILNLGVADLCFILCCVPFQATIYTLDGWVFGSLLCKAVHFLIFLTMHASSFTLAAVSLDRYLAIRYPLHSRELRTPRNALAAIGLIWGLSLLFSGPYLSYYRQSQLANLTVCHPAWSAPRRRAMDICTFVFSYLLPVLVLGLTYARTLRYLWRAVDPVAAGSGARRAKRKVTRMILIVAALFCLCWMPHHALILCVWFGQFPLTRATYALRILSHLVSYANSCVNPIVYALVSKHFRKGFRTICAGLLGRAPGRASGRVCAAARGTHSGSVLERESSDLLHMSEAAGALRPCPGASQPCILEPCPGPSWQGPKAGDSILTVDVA
S1P2 agonist = activates the human S1P2 receptor; O95136; S1P2-expressing cell line, agonist reporter read-out; activation, % at 4.5 µM; 97,000 tested, 0.46% active; AID 729; in the data active = activation above about 16%;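 also: 0% = vehicle low control and 100% = maximal reference agonist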
GALR2 blocker = blocks the human galanin receptor 2; GALR2-expressing cells, antagonist mode; inhibition, % at 4 µM; 140,000 tested, 0.39% active; in the data active = inhibition above about 27%;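 also: cells stimulated with galanin 1-16 at roughly its EC80; 0% = agonist challenge control and 100% = basal control without agonist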
S1P2 antag = S1P2 (human) receptor antagonism | cell-based S1P2 antagonist assay, inhibition at 5 uM | 97,000 tested, 0.21% active | O95136 | inhibition, % at 5 µM | AID 736; in the data active = inhibition above about 45%;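 also: CRE beta-lactamase reporter cells expressing human S1P2 stimulated with S1P; 0% = agonist at EC80 alone and 100% = agonist plus reference antagonist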
Phagocytosis inh = macrophage phagocytosis inhibition; J774A.1 macrophage IgG-bead phagocytosis, imaging; inhibition, % at 5 µM; 110,000 tested, 0.07% active;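 active = inhibition above the mean of the plate negative controls plus 5 SD, cut at about 13% in these data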;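 also: phagocytic index as fraction of beads internalized from green versus red external bead signal; plate controls were DMSO negative control for no effect and cytochalasin-D positive control for full effect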
Calb biofilm kill = kills Candida albicans biofilms; C. albicans biofilm + clotrimazole, Alamar Blue; inhibition, % at 6 µM; 85,000 tested, 0.14% active;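 active = inhibition above 20%; inactive = inhibition below 20%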;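 also: preformed 24 hr biofilms exposed to compound for 48 hr; 0% = biofilm without compound and 100% = blank killed by clotrimazole plus chlorhexidine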
GALR2 ag confirm = GALR2 (human) agonism confirmed. 460 tested, 10% active. shares compounds with GALR2 agonist. GALR2-expressing cells, agonist activation. activation, % at 5.6 µM. AID 864; in the data active = activation above about 8.4%;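 also: 0% = buffer-only vehicle wells and 100% = full reference agonist response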
BLA act counter = activates beta-lactamase reporter in GALR2 agonist counterscreen | shares compounds with GALR2 agonist | AID 865 | CHO NFAT-bla reporter, beta-lactamase FRET activation | 460 tested, 10% active | activation, % at 5.6 µM;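 active = activation above the screen-wide mean activation plus 3 SD, cut at about 8% in these data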;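 also: 0% = DMSO with PBS wells and 100% = thapsigargin positive control wells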
* = called active by the depositor; x = not tested or not shown.

SMILES	GALR2 agonist	S1P2 agonist	GALR2 blocker	S1P2 antag	Phagocytosis inh	Calb biofilm kill	GALR2 ag confirm	BLA act counter
COc1ccc(NC(=O)c2ccccc2F)cc1Cl	15*	0	10	-3	-1	4	-1	-2
CCOc1ccc(Nc2nc(Cc3nnc(SCC(=O)NCc4ccco4)n3CC)cs2)cc1	12*	-6	-17	-11	-2	10	12*	27*
Cc1nc(NCc2ccco2)c2c(C)c(C)sc2n1	-3	0	6	2	-1	5	x	x
S=C1NC(c2ccccc2)N2C(=S)NC(c3ccccc3)N12 (stereo not drawn)	12*	-3	-4	-15	2	3	0	0
CCOC(=O)c1ccc(-c2ccc(/C=C(\C#N)C(=O)NCc3cccs3)o2)cc1	9.3*	x	0	x	-6	x	9.4*	8.7*
O=C(CSc1ncc(-c2ccccc2)n1CC1CCCO1)N1CCCCC1 (stereo not drawn)	0	x	-2	x	2	7	x	x
Cc1nc(SCC(=O)N(C)Cc2ccco2)c2c(C)c(C)sc2n1	11	3	-1	-23	0	6	0	0
O=C(C/C=N/OCc1c(Cl)cccc1Cl)c1ccc(Cl)cc1	-3	-5	0	6	0	x	x	x
Cc1cc(C)c(NC(=O)c2ccccc2N(C)S(C)(=O)=O)c(C)c1	-1	-3	7	-7	-3	3	x	x
O=C(COc1ccc(C(=S)N2CCOCC2)cc1)N1CCCC1	-2	-9	-9	9	0	3	x	x
CCOc1ccc(Nc2nc(Cc3nnc(SCC(=O)c4ccc(C)c(C)c4)o3)cs2)cc1	19*	-4	5	5	-1	0	-1	0
CCOc1ccc(S(=O)(=O)N2CCc3cc(OC)c(OC)cc3C2)cc1	-2	x	7	x	-2	x	x	x
CC(C)Cn1c(-c2ccc(Cl)cc2)cnc1SCC(=O)N1CCOCC1	21*	-2	-1	30	x	-4	-1	-1
CCCCCCc1cc2cc(S(=O)(=O)c3ccc(F)cc3)c(=O)oc2cc1O	14*	x	-3	x	0	x	16*	41*
N#Cc1cc2c(=O)n3ccccc3nc2n(Cc2cccnc2)c1=N	2	-3	-11	2	x	3	x	x
Cc1c(NC(=O)COC(=O)C2CC3C=CC2C3)c(=O)n(-c2ccccc2)n1C (stereo not drawn)	-1	-3	6	7	1	3	x	x
CN(C)S(=O)(=O)c1cccc(C(=O)NCC2CCCO2)c1 (stereo not drawn)	-2	1	2	-7	0	5	x	x
O=C(COc1ccc(Cl)cc1Cl)NC(=O)N1CCCCC1	-2	-2	-7	-11	6	9	x	x
O=C(NC1CCCCC1)C(c1ccc(Cl)cc1)N1CCC2(CC1)OCCO2 (stereo not drawn)	11*	-2	-9	0	-5	2	-1	-3
O=C(COc1cc(Cl)c(Cl)cc1Cl)NC(=O)Nc1ccc2c(c1)OCCO2	1	x	0	x	-6	x	x	x
O=C(Nc1cccc(C(F)(F)F)c1)c1cc(-c2ccc(F)cc2)on1	9	-7	1	6	1	2	0	-2
O=C(CSc1ccccc1)Nc1ccc(N2CCN(c3ccccc3)CC2)c(F)c1	-2	-9	16	12	x	x	x	x
CCCn1nc(NC(=O)c2cccs2)c2cc3ccccc3nc21	2	6	24	10	x	8	x	x
COc1ccc(-c2nnc3n2N=C(c2cccc(Br)c2)CS3)cc1OC	9.7*	x	9	x	-1	8	1	0
CCN(CC)S(=O)(=O)c1ccc(-c2nnc(SCC(C)=O)o2)cc1	10	-6	-8	-14	0	5	-1	-1
SMILES	GALR2 agonist	S1P2 agonist	GALR2 blocker	S1P2 antag	Phagocytosis inh	Calb biofilm kill	GALR2 ag confirm	BLA act counter
O=C(O)c1c[nH]ccc1=O	12*	-7	5	24	-2	8	-1	-3
COc1ccc(N(CC(=O)NCCSc2ccccn2)S(C)(=O)=O)cc1Cl	-2	-3	8	14	0	8	x	x
O=C1OCCN1C(=O)[C@H]1[C@H](c2ccc(Cl)cc2)C(c2cccc(Cl)c2)=NN1c1ccccc1	23*	x	-1	x	x	x	10*	19*
Clc1ncnc2c1oc1ccccc12	-2	-3	19	7	-1	x	x	x
C(=C\c1ccco1)/C1=NN(c2ccccc2)C(c2ccco2)C1 (stereo not drawn)	72*	x	17	x	-5	x	27*	39*
Cc1ccc(NC2=C(Cl)C(=O)OC2OC(=O)c2ccco2)cc1 (stereo not drawn)	35*	-3	8	-5	-1	5	-1	-1
CCn1cc(C2=NOC(C(=O)Nc3cc(C)nn3-c3ccccc3)C2)c(C)n1 (stereo not drawn)	11*	x	14	x	-1	7	0	-2
Cc1cc(NC(NC(=O)c2ccco2)(C(F)(F)F)C(F)(F)F)no1	8	-6	4	-14	0	4	0	-1
COc1ccc(C2NC(=S)N3C(c4ccc(OC)cc4)NC(=S)N23)cc1 (stereo not drawn)	-2	-5	2	-8	2	x	x	x
COc1ccccc1N1CCN(C(CNS(=O)(=O)c2ccccc2)c2cccnc2)CC1 (stereo not drawn)	10	-1	-6	-49	-1	9	0	-2
CC(=O)c1nn(-c2ccc(Br)cc2)cc1C(=O)c1ccccc1	8.6*	x	10	x	1	x	4	0
CCOc1ccc(S(=O)(=O)Nc2cc(OC)ccc2OC)cc1	0	0	1	-13	1	5	x	x
Cc1ccc(NC(=O)/C(=C/c2ccco2)c2ccccc2)c(C)c1	91*	-5	-5	-1	0	1	-1	-2
NC(CC(=O)OC1CCCCC1)C(=O)OC1CCCCC1 (stereo not drawn)	8	2	-3	9	0	9	-1	-1
O=C(CC12CC3CC(CC(C3)C1)C2)Nc1cccc2ncccc12	23*	-3	-8	-7	0	-1	0	-1
O=C(c1ccc(NC2=NC3CS(=O)(=O)CC3S2)cc1)N1CCN(Cc2ccccc2)CC1 (stereo not drawn)	-1	-3	-14	13	0	5	x	x
Cc1cc(C)n2cc(CSc3nnnn3-c3ccccc3)nc2n1	-1	-7	-3	-22	0	8	x	x
CC1CN(CC(=O)c2c(N)n(Cc3ccccc3)c(=O)n(C)c2=O)CC(C)O1 (stereo not drawn)	44*	-7	-3	1	-2	1	0	-2
COCCOC(=O)c1c(C)n(C)c2ccc(OC(=O)c3ccco3)cc12	86*	-7	-9	-10	0	-2	0	1
COCCN1C=C(C(=O)OC)C(c2ccccc2C(F)(F)F)C(C(=O)OC)=C1	18*	11	-2	-15	4	6	2	6
CCOC(=O)c1c(NC(=O)C2=C(C)NC(=S)NC2c2ccc(CC)cc2)sc(C)c1C (stereo not drawn)	9.5*	x	-2	x	-1	x	4	4
Cc1cc2c(cc1C)C(c1ccccc1Br)CC(=O)N2 (stereo not drawn)	21*	x	-10	x	1	x	0	-3
Cn1nccc1C(=O)Nn1cnnc1	20*	-6	-6	7	-1	-3	0	0

From PubChem
